Assay results as given in PubChem BioAssay (Tox21).
Inconclusive results are not listed. Unmarked numbers belong to inactive results. Active and inactive are the calls of the source. Calls follow the shape of the dose curve; as a rule, active = well fitted cell-killing curve with a large enough effect in the repeat runs; inconclusive = weak or mixed curves, or effect the other way; inactive = no such curve, though single readings can be large or run the other way.

assay: qHTS assay to identify small molecule antagonists of the sonic hedgehog signaling (Shh) pathway - cell viability counter screen (AID 1259367); settings: NIH/3T3 Gli1-Luc viability, CellTiter-Fluor, 24 h; series mostly up to 92.4 µM; viability change, negative = cytotoxic: at the top concentration; also: nearly all actives have a fitted effect of over 55% in size
Text: National Center for Advancing Translational Sciences [NCATS]
NIH Chemical Genomics Center [NCGC]
U.S. Environmental Protection Agency [EPA]
National Institutes of Environmental Health Sciences [NIEHS]
National Toxicology Program [NTP]
U.S. Food and Drug Administration [FDA]
The sonic hedgehog (Shh) pathway is essential for normal embryonic development. Dysregulation of the Shh pathway can cause severe developmental defects in organs. Therefore chemicals that interfere with the pathway are potential developmental toxicants. A cell line designated 3T3Gli1-Luc (DMB/OARSA/CFSAN/FDA, Laurel, MD), a NIH/3T3 derived clone containing stably integrated Gli1-Luc reporter is used to detect chemical interference of the Shh pathway, by changes in the expression of the firefly Luc gene under the control of the Gli1 transcriptional response element. This cell line was used to screen Tox21 libraries for identifying and prioritizing the potential developmental toxicants that interfere Shh pathway. Conditioned medium-stimulated mode was used to screen for chemicals inhibiting Shh signaling. The cytotoxicity of the compounds was tested in parallel by measuring the cell viability using CellTiter-Fluor assay system (Promega, Madison, WI) in the same wells.
Tox21 Assay Protocol Summary:
3T3 Gli1-Luc cells were dispensed at 2,000 per well in 5uL of culture medium into white solid bottom 1536-well plates (Greiner Bio-One, Monroe, NC) using a Multidrop Combi (Thermo Scientific, Waltham, MA) dispenser. The assay plates were incubated at 37 C and 5% CO2 for 4hr, and then 23nL of compounds dissolved in DMSO and positive control were transferred using a Pintool station (Wako, San Diego, CA). The compound transfer was followed by the addition of 1ul conditioned medium or assay buffer using two separate tips of Flying Reagent Dispenser (FRD, Aurora Discovery, San Diego, CA). The assay plates were incubated at 37C and 5% CO2 for 24hr. For viability read, after 23hr of compound treatment, 1uL of CellTiter-Fluor reagent (Promega Corporation, Madison, WI) was added to each well of the assay plates using Flying Reagent Dispenser (FRD, Aurora Discovery, San Diego, CA) and incubated the assay plates at 37C for 1hr. The fluorescence signal was quantified using a ViewLux plate reader (Perkin Elmer, Shelton, CT).
% is scaled to controls: 0 for no effect and ±100 for the full control effect; potency is read from the fitted curve at half-maximal effect.

SMILES	viability change, negative = cytotoxic	Potency
CCCCCCCCCCCSCC(=O)O	8.52%	–
O=C1c2ccccc2C(=O)c2c(O)ccc(O)c21	3.18%	–
CCCCC[C@H](O)/C=C/[C@H]1[C@H](O)CC(=O)[C@@H]1C/C=C\CCCC(=O)O	-27.3% [at 42.5 µM]	–
CC(CN(CCN(CC(C)OCCO)CC(C)OCCO)CC(C)OCCO)OCCO (stereo not given)	-6.76%	–
CC/C=C\C/C=C\C/C=C\CCCCCCCC(=O)OCC	-14.8%	–
C=CCOC(=O)COCCC(C)C	5.78%	–
COc1ccc(CCN(C)CCCN2CCc3cc(OC)c(OC)cc3CC2=O)cc1OC	-17% [at 42.5 µM]	–
O=C1OC[C@H](Cc2cccc(O)c2)[C@H]1Cc1cccc(O)c1	-0.445% [at 42.5 µM]	–
Nc1ccc(S(=O)(=O)NCc2ccccc2)cc1	-1.71% [at 42.5 µM]	–
CCCCC(CC)COS(=O)(=O)O (stereo not given)	13.8%	–
CCCCCCCCCCCCCCCCCC(=O)OCC(CC)CCCC (stereo not given)	-0.211%	–
CC(=O)NCCO	0.813%	–
CC(=O)Oc1cccc(O)c1	-0.554% [at 42.5 µM]	–
CCC(=O)OCc1ccc(OC)cc1	3.77%	–
Cc1c(C2(c3cc(Br)c(O)c(Br)c3C)OS(=O)(=O)c3ccccc32)cc(Br)c(O)c1Br	–	10.5 µM (active)
CCOC(=O)Oc1ccc(CCNC(=O)[C@H](CCSC)NC(C)=O)cc1OC(=O)OCC	-7.13% [at 42.5 µM]	–
CC(C)COC(=O)c1ccc(O)cc1	-15.5%	–
COc1cc(NC(C)CCCN)c2ncccc2c1 (stereo not given)	-4% [at 42.5 µM]	–
CC1=C2[C@@H]([C@H](C)CC[C@H]2/C=C(\C)C(=O)O)[C@H](O)C1	-4.99%	–
CC(C)N(C)C	5.04%	–

SMILES	viability change, negative = cytotoxic	Potency
C/C(C=O)=C\c1ccccc1	0.802%	–
O=C(O)CN1C(=O)c2cccc3cccc(c23)C1=O	2.32% [at 42.5 µM]	–
CC(C)c1ccc(C(=O)N=C(N)N)cc1S(C)(=O)=O	-4.78% [at 42.5 µM]	–
Cc1oc(=O)oc1COC(=O)[C@@H]1N2C(=O)[C@@H](NC(=O)[C@H](N)c3ccccc3)[C@H]2SC1(C)C	-0.769% [at 42.5 µM]	–
CC(=O)OC(C)C[N+](C)(C)C (stereo not given)	-0.544% [at 42.5 µM]	–
c1ccc(CNc2ncnc3c2ncn3C2CCCCO2)cc1 (stereo not given)	1.11%	–
CCC(CO)(CO)CO	0.898%	–
O=C(O)c1ccc(O)cc1O	3.84%	–
CCCCCCCCCCCCCCN(C)C	4.21% [at 19 µM]	–
CC(CO)(CO)C(=O)O	-1.28%	–
CCCOC(=O)c1c(Cl)c(Cl)c(Cl)c(Cl)c1C(=O)OCCC	0.886%	–
O=C(NS(=O)(=O)/C=C/c1ccccc1)c1ccc(F)cc1Cl	2.01%	–
O=C1CC[C@@H](C(=O)O)N1	0.353% [at 42.5 µM]	–
COc1cc(NCc2ccc3nc(N)nc(N)c3c2C)cc(OC)c1OC	–	15 µM (active)
CC(C)(C)C1(CCc2ccc(Cl)cc2)CO1 (stereo not given)	0.388%	–
O=C(O)CNC(=O)c1ccccc1I	-1.77% [at 42.5 µM]	–
CCCCCCOC(=O)CCCCC	1.51%	–
Oc1cccc2[nH]ccc12	-2.35% [at 42.5 µM]	–
COc1cc(NS(=O)(=O)c2ccc(N)cc2)nc(C)n1	4.05% [at 42.5 µM]	–
CNC1CCCN(c2c(F)cc3c(=O)c(C(=O)O)cn(C4CC4)c3c2OC)C1 (stereo not given)	-4.3% [at 42.5 µM]	–
